In the library only some 3.2% were active in any assay of this set; here they are far more common.
LGR2 antag: blocks bursicon-induced cAMP signaling via Drosophila LGR2. 0.35% of 380,000 active. inhibition, % at 9.99 µM. HEK293 LGR2, CRE-luciferase, bursicon-stimulated, 4 h. AID 720647;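 active = drop in luminescence signal, shown as inhibition above about 50% in the replicate tests, limit read from the data, passing the limit was not always enough; inconclusive = probably only some replicates passing the limit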;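 note: agonist challenge used bursicon conditioned medium at about half maximal strength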
TWEAK Fn14 block: TWEAK-Fn14 signaling inhibition. inhibition, % at 10 µM. AID 1159606. TWEAK-stimulated Fn14 reporter cells, luciferase luminescence, 8 h. 2% of 360,000 active; in the data active = inhibition above about 50%
EWS-Fli block: inhibitors of EWS/Fli oncoprotein transcriptional activity; 0.67% of 350,000 active; AID 651661; A673 NR0B1-luciferase reporter, viability-normalised; inhibition, % at 12.6 µM;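 active = mean inhibition of at least 50% after viability correction, with every replicate also passing that limit; inconclusive = mean reaches 50% but only one of two replicates passes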;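 note: firefly luciferase signal divided by Alamar Blue viability fluorescence both relative to DMSO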
TROY signal inh: TROY signaling inhibition. Q293 LMP1-TROYcd NF-kB luciferase reporter, 4 h. inhibition, % at 10 µM. 0.98% of 360,000 active. AID 1347056;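 active = compounds whose plate-normalised and pattern-corrected inhibition of the luciferase reporter signal at the single screening dose is 50% or more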
EBV LMP1 NFkB: inhibitors of Epstein-Barr LMP1-induced NF-kappaB reporter; LMP1-induced NF-kappaB luciferase reporter cells, luminescence; inhibition, % at 12.5 µM; 0.69% of 350,000 active; AID 504558; in the data active = inhibition above about 41%; inconclusive = no clear call, values can overlap the other calls;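 note: 0% = neutral control wells and 100% = reference inhibitor control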
PAX8 reporter: lowers PAX8-driven luciferase in RMG-I cells. 1.2% of 360,000 active. inhibition, % at 12.6 µM. RMG-I TPO-luciferase reporter, SteadyGlo, 24 h;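 active = mean replicate inhibition at least 60% with every replicate also reaching 60%; inconclusive = only one of the two criteria is met; inactive = mean below 60% and not all replicates reaching 60%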;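 note: luciferase light reporting Pax8 driven TPO promoter activity; plate controls were median of neutral control wells for no effect and mitoxantrone controls for full effect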
Starred values were filed as active, the others as inactive; i = inactive; ? = inconclusive; . = no result shown.

SMILES | LGR2 antag | TWEAK Fn14 block | EWS-Fli block | TROY signal inh | EBV LMP1 NFkB | PAX8 reporter
Cc1cc(-c2ccc(C)c(S(=O)(=O)NCc3ccc(Br)cc3)c2)on1 | 15 | 65* | 2 | 32 | 10 | 2
COc1cc2c(cc1OC)CN(c1ccc(C(F)(F)F)cn1)CC2 | 9 | 51* | . | -10 | -21 | -62
CCc1ccccc1NC1Nc2cc(C)nn2S1 (stereo not drawn) | -3 | 57* | -1 | 7 | -5 | -9
O=C(Nc1ccc(F)cc1)N1CC(=O)N2[C@H](CO)[C@H](c3ccc(C#Cc4ccc(F)cc4)cc3)[C@H]2C1 | 7 | . | -4 | . | . | -15
CCCOC(=O)c1ccc(Oc2cn[nH]c2-c2ccc(O)cc2O)cc1 | 7 | -2 | 1 | 50* | -4 | 7
COc1ccc(CN(C)C[C@@H]2OCCCC[C@H](C)Oc3ccc(NC(=O)Nc4ccc(C(F)(F)F)cc4)cc3C(=O)N([C@H](C)CO)C[C@@H]2C)cc1 | . | . | 71* | . | . | 108*
Cc1nn(CCc2nn[nH]n2)c2nc(-c3ccc(C4CCCCC4)cc3)cc(C(F)(F)F)c12 | 14 | 26 | 2 | 56* | -34 | -1
CC(C)Cc1ccc(C(=O)NCCOc2ccccc2)o1 | 23 | 51* | -43 | 18 | 11 | -69
O=C(C[C@H]1C=C[C@H](NC(=O)NC2CCCCC2)[C@H](CO)O1)NCc1ccc(F)cc1 | 20 | . | -5 | . | . | 2
CCCNC(=O)Nc1ccc2c(c1)C(=O)N(C)[C@H]1CC[C@H](CC(=O)O)O[C@H]1CO2 | 15 | . | 4 | . | . | -24
COc1ccc(S(=O)(=O)N(C)C[C@@H]2Oc3ccc(NC(=O)Nc4ccc(C(F)(F)F)cc4)cc3CC(=O)N([C@H](C)CO)C[C@@H]2C)cc1 | 11 | . | 44 | . | . | 78*
COCC(=O)N1[C@@H]2c3ccc(C4=CCCC4)c(=O)n3C[C@@H]2[C@@H](CO)[C@@H]1C(=O)N1CCCCC1 | 4 | . | 2 | . | . | .
COc1ccc(-n2c(-c3ccccc3)c[n+]3c2CCC3)cc1 | 10 | 86* | 17 | -8 | 24 | 45
C[C@@H]1CN([C@H](C)CO)C(=O)c2cc(NC(=O)c3ccncc3)ccc2O[C@@H](C)CCCCO[C@H]1CN(C)S(=O)(=O)c1ccc(Cl)cc1 | 0 | . | -1 | . | . | -4
CCc1nnc(NC(=O)c2ccc(Cl)c(S(=O)(=O)N3CCc4ccccc4C3)c2)s1 | 9 | 14 | 19 | 55* | 6 | 12
C[C@@H]1CCCCO[C@@H](CN(C)CC2CCCCC2)[C@H](C)CN([C@H](C)CO)C(=O)c2cc(NC(=O)Nc3ccc(C(F)(F)F)cc3)ccc2O1 | 10 | . | 76* | . | . | -24
CCOC(=O)c1cnc(Nc2nc3ccccc3o2)nc1C | 82* | 93* | . | 56* | 65* | .
CCN(CC)c1ccc(/C=N/NC(=O)c2c(Cl)cnn2C)c(O)c1 | -14 | -19 | . | -13 | 52* | 53
CCOc1ccc2nc(COC(=O)c3cccs3)c(C(=O)c3ccccc3)[n+]([O-])c2c1 | -21 | 34 | -3 | 41 | -6 | -12
C=CCNc1ccc(N2C(=O)CCCC2=O)cc1[N+](=O)[O-] | 4 | 74* | -6 | 13 | 8 | -20
S=C(Nc1ccc(Br)cc1)Nc1ccc2c(c1)OCCO2 | -16 | -13 | -61 | -6 | -26 | -158
C[C@@H]1CCCCO[C@H](CN(C)Cc2ccncc2)[C@H](C)CN([C@@H](C)CO)C(=O)c2cc(NC(=O)NC3CCCCC3)ccc2O1 | -1 | . | 56* | . | . | 83*
COc1ccc(C(=O)NCCCCc2ccccc2)cc1 | -22 | 2 | 2 | -40 | . | 2
Clc1cncc(Cl)c1N/N=C/c1ccncc1 | 22 | 59* | -8 | 63* | 34 | -2
Cc1ccc(NC(=O)c2ccc([N+](=O)[O-])s2)cc1S(=O)(=O)N1CCOCC1 | 14 | 22 | 38 | 23 | -5 | 101*
SMILES | LGR2 antag | TWEAK Fn14 block | EWS-Fli block | TROY signal inh | EBV LMP1 NFkB | PAX8 reporter
CO[C@@H]1CN(C)C(=O)c2cc(NS(=O)(=O)c3ccccc3)ccc2OC[C@H](C)N(Cc2ccccn2)C[C@H]1C | 4 | . | 0 | . | . | .
CNC[C@H]1Oc2ccc(NC(=O)Cc3cn(C)c4ccccc34)cc2C(=O)N([C@@H](C)CO)C[C@@H]1C | 22 | . | 1 | . | . | 17
O=C(Nc1ccc2c(c1)[C@@H]1C[C@H](CC(=O)N3CCOCC3)O[C@@H](CO)[C@@H]1O2)c1cccnc1 | 1 | . | 6 | . | . | 3
Cc1cc(C(=O)C(C)OC(=O)c2ccc(NC(=O)CC#N)cc2)c(C)n1-c1ccccc1 (stereo not drawn) | 12 | 64* | 4 | 45 | 15 | -7
C[C@H]1CN([C@@H](C)CO)C(=O)Cc2cc(NC(=O)Cc3ccccc3)ccc2O[C@H]1CN(C)S(C)(=O)=O | 6 | . | -2 | . | . | -26
CC(=O)Nc1nc(C)c(-c2csc(Nc3ccc(O)cc3)n2)s1 | . | 0 | . | 10 | 45* | .
O=C(COc1cccc(Cl)c1)Nc1nc(-c2ccc(S(=O)(=O)N3CCOCC3)cc2)cs1 | . | 57* | . | 38 | 36 | .
COC(=O)C[C@H]1C=C[C@H](NC(=O)Nc2ccc(C(F)(F)F)cc2)[C@H](CO)O1 | 25 | . | -44 | . | . | -6
CCC(=O)N[C@H]1CC[C@@H](CC(=O)NCc2ccc(OC)cc2)O[C@@H]1CO | -19 | . | -3 | . | . | -21
O=C(Nc1cccc([N+](=O)[O-])c1)c1ccc([N+](=O)[O-])o1 | 13 | 22 | 42 | 1 | -13 | ?
Cc1ccc(NC(=O)CSc2nc3ccccc3c(=O)n2Cc2cccs2)cc1 | -3 | -18 | -22 | -3 | -25 | 66*
CCOc1ccc(-c2c[n+]3c(n2-c2ccccc2)CCCCC3)cc1 | 28 | 29 | 28 | 30 | 14 | 80*
C[C@H](CO)N1C[C@H](C)[C@H](CN(C)Cc2ccc3c(c2)OCO3)Oc2ccc(NC(=O)Nc3cccc4ccccc34)cc2C1=O | -23 | . | 3 | . | . | 94*
Cc1ccccc1CN1CCc2cc([N+](=O)[O-])ccc21 | -12 | 18 | 10 | -18 | 2 | -4
C[C@H](CO)N1C[C@H](C)[C@H](CN(C)S(=O)(=O)c2cn(C)cn2)Oc2ncc(-c3cccc(F)c3)cc2C1=O | -5 | . | -13 | . | . | -21
CCCN(C)C[C@@H]1OCCCC[C@@H](C)Oc2ccc(NS(=O)(=O)c3cccs3)cc2C(=O)N([C@H](C)CO)C[C@@H]1C | 22 | . | -5 | . | . | -19
CCOC(=O)CCCC(=O)Nc1ncnc2c1C(c1ccccc1)c1c(ccc3ccccc13)O2 (stereo not drawn) | 26 | -5 | 5 | 13 | -10 | 20
O=C1Nc2ccc(Br)cc2/C1=C/C(=O)c1ccccc1 | 11 | 55* | 32 | 11 | -1 | -13
COc1ccc(NC(=O)Nc2ccc3c(c2)CC(=O)N([C@H](C)CO)C[C@H](C)[C@@H](CN(C)Cc2ccc(Oc4ccccc4)cc2)O3)cc1 | 17 | . | 5 | . | . | 69*
CCC1=Nc2cc(C(=O)NCc3ccco3)ccc2Sc2ccc(C)cc21 | . | 12 | 17 | 26 | 20 | 84*
CCN(CC)S(=O)(=O)c1ccc(NC(=O)c2cc(-c3cccs3)nc3ccccc23)cc1 | . | 17 | 8 | -3 | 0 | -8

High-throughput results from PubChem BioAssay.
